Here are results for 9 compounds from PubChem BioAssay (NCI).

Test systems include DU-145 prostate; K-562 leukemia; MDA-MB-231 breast; RXF 393 renal; SF-268 CNS; SF-295 CNS; SF-539 CNS; UACC-257 melanoma; M14 melanoma; HCT-15 colon; HT29 colon; SNB-75 CNS; SNB-19 CNS; U251 CNS; PC-3 prostate; SK-MEL-5 melanoma; UACC-62 melanoma; LOX IMVI melanoma; SK-MEL-28 melanoma; MALME-3M melanoma.
Holding throughout (experiment): NCI-60 one-dose screen, 48 h (100 = growth as untreated, 0 = no growth, -100 = all killed)
Details in all cases: 10 µM

This is part of a sample that, as a whole, favours compounds with a hit. Of some 83,000 tested, about 20% had one in any assay.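 Cell lines were cultured in 96-well plates, exposed to a single compound concentration, and assessed for percent growth 48 hours later.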 Values without a mark were called inactive. Calls of active or inactive are those of the source. The calls were made as follows: active = growth percent below 10; inactive = the rest.

On to `CC1OC2CC(=O)OC2C2=C1C(=O)c1c(O)c3c(c(O)c1C2=O)C1CC(O)C3(O)C(C)O1` (centres undefined), for which the growth with DU-145 prostate is -94.9% (active); in the test with K-562 leukemia it was 6.27% (active); with MDA-MB-231 breast it was -16.3% (active); in the test with RXF 393 renal it was -91.1% (active); in the test on SF-268 CNS, 1.92% (active); in the test on SF-295 CNS, 3.26% (active). The growth in the test on SF-539 CNS was -84.2% (active); with UACC-257 melanoma it was -58.4% (active); in the test on M14 melanoma it was -76.7% (active); in the test with HCT-15 colon, -15.8% (active); in the test on HT29 colon, -15.9% (active); in the test with SNB-75 CNS, -28.9% (active). The growth in the test with SNB-19 CNS is 4.68% (active); with U251 CNS, -23.4% (active); in the test with PC-3 prostate it was 7.91% (active); in the test with SK-MEL-5 melanoma, -96.1% (active); in the test with UACC-62 melanoma, -76.5% (active); with LOX IMVI melanoma, -65.9% (active). Further, the growth with SK-MEL-28 melanoma is -51.5% (active).

Consider `COc1ccccc1-n1c(-c2csc(NC(C)=O)n2)n[nH]c1=S`, for which the growth in the test with DU-145 prostate was 119%; in the test on K-562 leukemia, 87.5%; in the test on MALME-3M melanoma, 109%; in the test with MDA-MB-231 breast, 121%; in the test with RXF 393 renal it was 102%; with SF-268 CNS, 111%. Besides, the growth in the test with SF-539 CNS was 112%; with UACC-257 melanoma, 98.1%; in the test on M14 melanoma it was 98%; in the test on HT29 colon, 95.1%; with SNB-75 CNS it was 86.5%; in the test with SNB-19 CNS, 114%. Moreover, the growth in the test on PC-3 prostate was 95.4%; with SK-MEL-5 melanoma, 99.6%; with UACC-62 melanoma, 110%; with LOX IMVI melanoma, 93.1%; in the test with SK-MEL-28 melanoma it was 109%.

Take `COc1ccc(-c2nn(-c3cccc(Cl)c3)cc2/C=C2\NC(=S)N(c3ccc(Cl)cc3)C2=O)cc1`: the growth in the test on DU-145 prostate is 21.4%; in the test with K-562 leukemia, -12.2% (active); with MALME-3M melanoma, 19.1%; with MDA-MB-231 breast, 11.8%; with RXF 393 renal, -7.45% (active); with SF-268 CNS it was 38%. Besides, the growth in the test on SF-539 CNS is 75.3%; in the test on UACC-257 melanoma, 1.55% (active); with M14 melanoma, 4.39% (active); with HT29 colon, 9.73% (active); with SNB-75 CNS, 0.109% (active); in the test on SNB-19 CNS, 63.2%. Also, the growth in the test with PC-3 prostate was 42.5%; in the test with SK-MEL-5 melanoma, 24.2%; in the test with UACC-62 melanoma, 3.65% (active); in the test on LOX IMVI melanoma, 1.65% (active); with SK-MEL-28 melanoma it was -33.5% (active).

For `Nc1nc(Cn2c(-c3nonc3N)nc3ccccc32)nc(N2CCCCC2)n1`, the growth in the test on DU-145 prostate was 99%; with K-562 leukemia, 49.3%; in the test on MDA-MB-231 breast, 84.8%; in the test on RXF 393 renal, 87.7%; with SF-268 CNS, 95.6%; in the test with SF-295 CNS it was 96.7%. Further, the growth in the test on SF-539 CNS is 101%; in the test with UACC-257 melanoma it was 93.1%; in the test on M14 melanoma, 98.4%; in the test with HCT-15 colon, 84.8%; with HT29 colon, 105%; in the test with SNB-75 CNS, 76.4%. Further, the growth with SNB-19 CNS is 87%; in the test on U251 CNS it was 96.9%; in the test with PC-3 prostate, 78%; in the test on SK-MEL-5 melanoma it was 83.2%; in the test on UACC-62 melanoma, 84.3%; with LOX IMVI melanoma, 90%. Further, the growth in the test on SK-MEL-28 melanoma is 95%.

As to `IC(I)I`, the growth in the test on DU-145 prostate was 107%; in the test on K-562 leukemia, 120%; in the test on MDA-MB-231 breast, 88.6%; in the test on RXF 393 renal, 125%; with SF-268 CNS it was 96.4%; with SF-295 CNS, 114%. The growth with SF-539 CNS is 118%; in the test on UACC-257 melanoma, 109%; in the test on M14 melanoma it was 99%; with HCT-15 colon, 101%; with HT29 colon, 115%; in the test with SNB-75 CNS, 90.8%. Also, the growth with SNB-19 CNS was 106%; in the test with U251 CNS it was 102%; in the test on PC-3 prostate it was 109%; in the test on SK-MEL-5 melanoma, 104%; with UACC-62 melanoma it was 88.9%; in the test with SK-MEL-28 melanoma, 109%.

With `COc1cc(NC(=O)C2=C(N3CCOCC3)/C(=C/c3ccc(Cl)cc3)CC2)cc(OC)c1OC`, the growth was 99.4% in the test with DU-145 prostate; 49.7% with K-562 leukemia; 93.6% in the test with MALME-3M melanoma; 91.6% in the test on MDA-MB-231 breast; 114% with SF-268 CNS; 118% in the test with SF-295 CNS. Further, the growth with SF-539 CNS is 101%; with UACC-257 melanoma, 59.5%; in the test with M14 melanoma, 97.3%; in the test on HCT-15 colon it was 73%; with HT29 colon it was 86%; in the test with SNB-75 CNS it was 90.5%. For the same compound, the growth was 79.3% in the test on SNB-19 CNS; 91.2% in the test with U251 CNS; 44.8% in the test with PC-3 prostate; 66.3% in the test with SK-MEL-5 melanoma; 73.1% in the test on UACC-62 melanoma; 89.4% with LOX IMVI melanoma. Besides, the growth in the test on SK-MEL-28 melanoma is 112%.

As to `CCOC(=O)Cn1c(=O)c2sc3ncccc3c2n2nnc(-c3ccccc3)c12`, the growth is 119% in the test on DU-145 prostate; 96.4% in the test on K-562 leukemia; 87.2% with MDA-MB-231 breast; 112% with RXF 393 renal; 112% in the test with SF-268 CNS; 110% in the test with SF-295 CNS. In addition, the growth in the test on SF-539 CNS was 105%; in the test with UACC-257 melanoma it was 108%; in the test on M14 melanoma, 99%; with HCT-15 colon, 107%; in the test with HT29 colon, 107%; in the test on SNB-75 CNS, 77.2%. Besides, the growth is 101% in the test with SNB-19 CNS; 104% with U251 CNS; 94.8% in the test on PC-3 prostate; 104% in the test on SK-MEL-5 melanoma; 90.5% with UACC-62 melanoma; 97.4% in the test with LOX IMVI melanoma. Further, the growth with SK-MEL-28 melanoma was 104%.

In the case of `CC1=NN(C(=O)c2nn(-c3ccc(Cl)cc3)cc2O)C(=O)C1`, the growth in the test with DU-145 prostate is 52.4%; in the test with K-562 leukemia, 15.3%; in the test with MDA-MB-231 breast, 63.2%; in the test with RXF 393 renal, 56.9%; in the test with SF-268 CNS, 38.4%; in the test on SF-295 CNS it was 67%. Moreover, the growth with SF-539 CNS was 51.9%; with UACC-257 melanoma it was 74.5%; with M14 melanoma it was 50.9%; in the test with HCT-15 colon it was 34.5%; with HT29 colon it was 41.8%; in the test with SNB-75 CNS, 28.7%. In addition, the growth with SNB-19 CNS was 59.6%; in the test on U251 CNS, 47.9%; in the test on SK-MEL-5 melanoma, 64.9%; in the test on UACC-62 melanoma, 41.5%; in the test with LOX IMVI melanoma, 40.5%; with SK-MEL-28 melanoma, 72.1%.

On to `O=[N+]([O-])c1ccc(NCSc2ccc(Cl)cc2)cc1`, for which the growth in the test on DU-145 prostate was 98.3%; in the test with K-562 leukemia it was 86.9%; with MDA-MB-231 breast it was 94.3%; with RXF 393 renal, 103%; in the test with SF-268 CNS, 94.1%; with SF-295 CNS, 105%. Besides, the growth is 99.7% in the test with SF-539 CNS; 101% in the test on UACC-257 melanoma; 109% in the test with M14 melanoma; 96.9% in the test with HCT-15 colon; 107% in the test on HT29 colon; 98.6% with SNB-75 CNS. The growth is 103% in the test with SNB-19 CNS; 82% with U251 CNS; 80.9% in the test with PC-3 prostate; 100% in the test with SK-MEL-5 melanoma; 81.9% with LOX IMVI melanoma; 104% in the test with SK-MEL-28 melanoma.
